Test results reported in PubChem BioAssay (NCATS).
Several values for one entry are separate records, joined by “and”; a condition that tells them apart may be missing. Equal values may be shown once. Results filed as inconclusive are left out. Activity calls are given as the source filed them. The call rests on the fitted dose curve; in most records, active means well fitted inhibition curve with a large enough effect; inconclusive means small, poorly fitted or top-dose-only effect; inactive means flat fitted curve, though single readings scatter.

Key:
Assay in all cases: Cytotoxic Profiling of Annotated Libraries Using Quantitative High-Throughput Screening (AID 1296008); further: nearly all actives have a fitted effect of over 60% in size
Conditions in all cases: Five cell lines viability, CellTiter-Glo ATP luminescence, 48-72 h; max response: hits give low values
CRL-7250 = normal cell line; test system: CRL-7250
Outline: (§1)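 Cytotoxicity was measured as CellTiter-Glo ATP luminescence, read after 10 min at room temperature. Compound treatment of the cells lasted 48 or 72 hr at 37 degrees Celsius in a qHTS format.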

HaCat = test system: HaCat
Outline: as §1

KB-3-1 = test system: KB-3-1
Outline: as §1

NIH3T3 = test system: NIH3T3
Outline: as §1
On the % scale 0 is the no-effect control and ±100 the full control effect; potency means the concentration at half of the fitted maximal effect.

C[C@@H]1CC[C@@]23CC[C@]4(C)[C@@](C=CC5[C@@]6(C)CC[C@H](O)C(C)(C)C6CC[C@]54C)(OC2=O)C3[C@H]1C (stereo not given in full)
inactive: outcome (CRL-7250) | max response (HaCat) -10.7% | max response (KB-3-1) 7.23% | max response (NIH3T3) 0.572%

C=C(C(=O)O)[C@@H]1CC=C(CCC(C)=O)[C@@H](C)CC1
inactive: max response (CRL-7250) -0.888% | max response (HaCat) -4.33% | max response (KB-3-1) -14.7% | max response (NIH3T3) -3.55%

Cc1c(C2=CCN(C(=O)N(C)C(C)C)CC2)nnn1-c1cccnc1F
inactive: max response (CRL-7250) -2.94% | max response (HaCat) 3% | max response (KB-3-1) 7.23% | max response (NIH3T3) -3.1%

CCCCOC(=O)NS(=O)(=O)c1sc(CC(C)C)cc1-c1ccc(Cn2ccnc2)cc1
inactive: max response (CRL-7250) -0.539% | max response (HaCat) -26.5% | max response (KB-3-1) -13.1% | outcome (NIH3T3)

CC(C)Oc1ccc(-c2cnc3c(-c4ccnc5ccccc45)cnn3c2)cc1
inactive: max response (CRL-7250) 0.774% | max response (HaCat) 1.5% | max response (KB-3-1) -13.7% | max response (NIH3T3) 3.7%

CCC[C@H](N[C@H]1CCc2cc(F)cc(F)c2C1)C(=O)Nc1cn(C(C)(C)CNCC(C)(C)C)cn1
inactive: max response (CRL-7250) 4.72% | max response (HaCat) -2.54% | max response (KB-3-1) -17.7% | max response (NIH3T3) -10.9%

O=C(NCCN1CCN(c2cccc3c2OCCO3)CC1)c1ccc(F)cc1
inactive: max response (CRL-7250) 2.38% | max response (HaCat) -12.9% | max response (KB-3-1) -10.3% | max response (NIH3T3) 2.39%

COc1ccc(CNCc2cccc3ccccc23)cc1
inactive: outcome (CRL-7250) | max response (HaCat) -12.6% | max response (KB-3-1) 3.07% | max response (NIH3T3) -4.32%

Nc1nc2c(nc(Br)n2[C@@H]2O[C@@H]3COP(=O)(O)O[C@H]3[C@H]2O)c(=O)[nH]1
inactive: max response (CRL-7250) -4.64% | max response (HaCat) -8.41% | outcome (KB-3-1) | outcome (NIH3T3)

O=C(NC1CCC1)c1ccc(C#Cc2cccc(F)c2)nc1
inactive: max response (CRL-7250) -2.08% | max response (HaCat) -7.87% | max response (KB-3-1) 8.07% | max response (NIH3T3) -25.1%

C=CC(C)(C)c1[nH]c2ccccc2c1C[C@@H]1NC(=O)[C@H](C)NC1=O
inactive: max response (CRL-7250) -22.2% | max response (HaCat) 1.83% | max response (KB-3-1) 3.23% | outcome (NIH3T3)

CCC(C)/C=C(C)/C=C/C1=CC2=CC(=O)C3(C)OC(C)(O)C(C(=O)OC)C3C2=CO1 (stereo not given)
inactive: max response (CRL-7250) 2.86% | max response (HaCat) 4.73% | max response (KB-3-1) 0.0483% | max response (NIH3T3) -9.14%

Clc1ncoc1-c1c[nH]c2ccccc12
inactive: outcome (CRL-7250) | max response (HaCat) -17.9% | max response (KB-3-1) 7.62% | max response (NIH3T3) -6.46%

COc1ccc(N2CCN(C(=O)c3cc4c(s3)-c3ccccc3S(=O)(=O)C4)CC2)cc1
inactive: max response (CRL-7250) 4.26% | max response (HaCat) 2.45% | max response (KB-3-1) -19.5% | max response (NIH3T3) -22%

C/C(=C/CO)CCC1C(C)CCC2C(C)(C)CCCC12C (stereo not given)
inactive: max response (CRL-7250) -3.35% | max response (HaCat) -18.8% | max response (KB-3-1) 6.99% | max response (NIH3T3) 1.98%

COc1ccc(C(=O)Nc2c(Cl)cncc2Cl)cc1OC1CCCC1
inactive: max response (CRL-7250) -3.72% | max response (HaCat) -24.5% | max response (KB-3-1) -14.8% | max response (NIH3T3) -4.74%

CCC/C=C\C=C/CCc1cc(O)c([C@@H]2O[C@H](CO)[C@@H](O)[C@H](O)[C@H]2O)c(O)c1C(=O)OC
inactive: max response (CRL-7250) -29.4% | max response (HaCat) -26.9% | max response (KB-3-1) -7.75% | max response (NIH3T3) -3.37%

C=C(COC(=O)C(O)C(O)CN)C12OC1C1(C)C(=CC2=O)C(O)C(O)CC1C (stereo not given)
inactive: max response (CRL-7250) -7.2% | max response (HaCat) 0.561% | outcome (KB-3-1) | outcome (NIH3T3)

O=C1COc2nccc(-c3ccccc3F)c2CN1Cc1cc(C(F)(F)F)cc(C(F)(F)F)c1
inactive: outcome (CRL-7250) | max response (HaCat) -0.797% | max response (KB-3-1) -2.61% | max response (NIH3T3) -11.4%

COc1cc(-c2nc(N[C@H](CO)Cc3ccccc3)ccc2C(=O)NCCOc2ccccc2)cc(OC)c1OC
inactive: max response (CRL-7250) 4.02% | max response (HaCat) -1.78% | max response (KB-3-1) 7.13% | max response (NIH3T3) -3.25%

Cc1cccc(-c2[nH]ncc2-c2ccc(F)c(-c3cnn(CCO)c3)c2)n1
inactive: max response (CRL-7250) -17.9% | max response (HaCat) 3.16% | max response (KB-3-1) -8.92% | max response (NIH3T3) -23.9%

Cc1c(C(=O)NCc2cccnc2)nn(-c2ccc(Cl)cc2Cl)c1-c1ccc(Cl)cc1
inactive: outcome (CRL-7250) | max response (HaCat) -13.1% | max response (KB-3-1) -24% | max response (NIH3T3) -4.76%

CC(C)=CCc1cc2c(cc1O)OC[C@H]1c3ccc(O)cc3O[C@@H]21
inactive: max response (CRL-7250) -7.41% | max response (HaCat) -13.5% | max response (KB-3-1) -5.17% | max response (NIH3T3) -23.2%

CN(C)S(=O)(=O)c1ccc(NC(=S)N2CCC(C(O)(c3ccccc3)c3ccccc3)CC2)cc1
inactive: outcome (CRL-7250) | max response (HaCat) 3.08% | max response (KB-3-1) -18.9% | outcome (NIH3T3)

C=CCC1=C[C@]2(OC)[C@H](C)[C@@H](c3ccc4c(c3)OCO4)O[C@]2(OC)CC1=O
inactive: max response (CRL-7250) -2.76% | max response (HaCat) -12.1% | max response (KB-3-1) -2.11% | max response (NIH3T3) 1.18%

CN(C)c1ccnc2sc3c(=O)n(N4CCCCCC4)cnc3c12
inactive: max response (CRL-7250) -8.13% | max response (HaCat) 1.16% | max response (KB-3-1) 7% | max response (NIH3T3) 4.09%

C=C1CCN([C@H](C)[C@](O)(Cn2cncn2)c2ccc(F)cc2F)CC1
inactive: max response (CRL-7250) -7.35% | max response (HaCat) -11.9% | max response (KB-3-1) -0.073% | outcome (NIH3T3)

CC(C)/C=C1\NC(=O)C(C(C)C)n2c1nc1ccccc1c2=O (stereo not given)
inactive: max response (CRL-7250) 2.92% | max response (HaCat) -9.75% | max response (KB-3-1) -2.24% | max response (NIH3T3) -0.19%

CNS(=O)(=O)c1ccccc1Nc1nc(Nc2ccc(N3CCN(C)CC3)cc2OC)ncc1Br
active: Potency (CRL-7250) 1640 nM | Potency (HaCat) 3260 nM | Potency (KB-3-1) 4610 nM | Potency (NIH3T3) 1460 nM

COC1CC(=O)C23C(=O)NC(CC(C)C)C2C(C)C(C)=CC3/C=C(\C)CCCC1O (stereo not given)
inactive: max response (CRL-7250) -6.23% | max response (HaCat) 3.61% | max response (KB-3-1) 1.14% | max response (NIH3T3) -14.9%

O=C(N[C@H](Cc1cscn1)C(=O)N[C@@H](CC1CCCCC1)[C@@H](O)[C@@H](O)C1CC1)c1nc2ccccc2[nH]1
inactive: max response (CRL-7250) 0.844% | max response (HaCat) -14.3% | max response (KB-3-1) -12.2% | max response (NIH3T3) -17.1%

O=C(Nc1ccccc1Cl)c1cnc2ccc(C3CCNCC3)cn12
inactive: max response (KB-3-1) 2.96%
active: Potency (CRL-7250) 1030 nM | Potency (HaCat) 1640 nM | Potency (NIH3T3) 1460 nM

Cc1ccc(S(=O)(=O)NCc2ccc(C(=O)NCCN(Cc3ccccc3)C(C)C)cc2)cc1
inactive: max response (CRL-7250) -10.1% | max response (HaCat) -19.3% | max response (KB-3-1) -24.2% | max response (NIH3T3) -5.87%

CCC(C)C(=O)O[C@H]1[C@@H](OC(=O)c2ccoc2)C[C@](C)(O)[C@]23OC(C)(C)[C@H](C[C@H](OC(=O)c4ccoc4)[C@]12COC(C)=O)[C@H]3OC(C)=O (stereo not given in full)
inactive: max response (CRL-7250) -11% | max response (HaCat) -1.74% | max response (KB-3-1) 3.34% | outcome (NIH3T3)

CC1OC(OC2C(O)COC(O[C@@H]3[C@@H](O)[C@@H](O)[C@H](OC4C(OC(=O)[C@]56CCC(C)(C)CC5C5=CCC7[C@@]8(C)C[C@H](O)[C@H](OC9OC(CO)C(O)C(O)C9O)[C@@](C)(CO)C8[C@H](O)C[C@@]7(C)[C@]5(C)CC6)OCC(O)C4O)O[C@H]3C)C2O)C(O)C(O)C1O (stereo not given in full)
inactive: max response (CRL-7250) -12.5% | max response (HaCat) 0.653% | max response (KB-3-1) 8.32% | max response (NIH3T3) 2.11%

CC/C(C)=C/C(=O)OC1C(OC2(C)CCC3C(C4C(C)CCC42)C3(C)C)OC(C)C(O)C1O (stereo not given)
inactive: max response (CRL-7250) -1.32% | max response (HaCat) -0.133% | outcome (KB-3-1) | max response (NIH3T3) -0.0823%

CCC(C)C(=O)OC12C(OC(C)=O)C(C)C3(O)C(C=C(CO)CC4(O)C(=O)C(C)=CC43)C1C2(C)C (stereo not given)
inactive: max response (CRL-7250) -7.79% | max response (HaCat) -11.4% | outcome (KB-3-1) | outcome (NIH3T3)

O=C(NCCCNC(=O)c1ccc[nH]c1=O)c1cc(-c2ccccc2)on1
inactive: max response (CRL-7250) -21.2% | max response (HaCat) -1.65% | max response (KB-3-1) -25.1% | max response (NIH3T3) 2.72%

CCc1c(Cl)c(O)c(Cl)c(O)c1C(=O)O[C@H]1[C@H](O)[C@H](OC)[C@H](OC/C2=C\C=C\C[C@H](O)/C(C)=C\[C@H](CC)[C@@H](O[C@@H]3OC(C)(C)[C@@H](OC(=O)C(C)C)[C@H](O)[C@@H]3O)/C(C)=C/C(C)=C/C[C@@H]([C@@H](C)O)OC2=O)O[C@@H]1C
inactive: outcome (CRL-7250) | max response (HaCat) -22.3% | max response (KB-3-1) -8.77% | outcome (NIH3T3)

CCOc1ccc(Cc2nc(-c3c(C)nc4ccccn34)cs2)cc1
active: Potency (CRL-7250) 51.7 nM | Potency (KB-3-1) 25.9 nM | Potency (NIH3T3) 46.1 nM
inactive: max response (HaCat) -17.5%

CC1(C)CCC(C)(C)c2cc(C#Cc3ccc(C(=O)O)cc3)ccc21
inactive: max response (CRL-7250) -18.1% | max response (HaCat) -1.18% | max response (KB-3-1) -2.7% | outcome (NIH3T3)

CCC[C@@]1(CCc2ccccc2)CC(O)=C([C@H](CC)c2cccc(NS(=O)(=O)c3ccc(C(F)(F)F)cn3)c2)C(=O)O1
inactive: outcome (CRL-7250) | max response (HaCat) 2.03% | max response (KB-3-1) -13.2% and -6.18% | outcome (NIH3T3)

C=CC(C)(O)CC[C@@H]1[C@@]2(C)CCCC(C)(C)C2CC[C@@]1(C)O (stereo not given in full)
inactive: max response (CRL-7250) -17.3% | max response (HaCat) -28.7% | max response (KB-3-1) -9.76% | max response (NIH3T3) -17%

COc1cc(CCc2cc(NC(=O)c3ccc(N4CC(C)NC(C)C4)cc3)n[nH]2)cc(OC)c1 (stereo not given)
active: Potency (CRL-7250) 9200 nM | Potency (KB-3-1) 11600 nM | Potency (NIH3T3) 14600 nM
inactive: max response (HaCat) 4.79%

N#Cc1ccc(COC[C@H]2O[C@@H](n3c(NCc4ccc(Cl)c(Cl)c4)nc4c(N)ncnc43)[C@H](O)[C@@H]2O)cc1
inactive: outcome (CRL-7250) | max response (HaCat) -23% | max response (KB-3-1) 2.86% | max response (NIH3T3) -0.0303%
